In PubChem BioAssay AID488829 (NMMLSC, 2010) one finds fluorescence change (span) data, which are given here for 2 compounds.

SMILES strings stand for the structures. Some of the results follow. A number with no mark means an inactive call.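 Rule for the calls: active = fluorescence change span, or the activity score built from it, above 25; inactive = the rest.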

The nature of the experiment: parental-strain fluorescence artefact check – primary hits, KU SAR, s288c parental, artefact control for yeast TOR pathway GFP screen, dose response (AID 488829). As to conditions: S. cerevisiae s288c parental, compound autofluorescence, flow cytometry, 3 h; at 33 µM; hits give high values.

In the case of `Cc1ccc(-c2nn(C(C)(C)C)c3ncnc(N)c23)cc1`, the fluorescence change (span) was 0.41.

`CN(C)CCCNc1nc(N)c([N+](=O)[O-])c(Nc2cccc(F)c2)n1`: the fluorescence change (span) is 0.05.
